# The list is not random: actives were taken first. Their share in the collection is about 6.1%.
# VP16 counter: counter-screen for ROR gamma inhibitors: Gal4-VP16 reporter; Drosophila S2 Gal4-VP16 UAS-luciferase, luminescence, 20 h; Potency, µM (highest dose often 53.6 µM), actives largely listed as inhibitors; 3.5% of 310,000 active;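 also: Gal4-VP16 expression switched on by copper sulfate through the metallothionein promoter; nearly all actives have a fitted effect of over 50% in size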
# ATXN viability: cell viability loss in ATXN counter-screen. S2 cells (HEK-293 line with an ATXN2-luciferase reporter) viability, CellTiter-Fluor protease fluorescence, 24 h. Potency, µM (doses to about 56.7 µM), hits mostly cytotoxic. 0.49% of 400,000 active; also: nearly all actives have a fitted effect of over 40% in size
# ATXN2 expr inh: reduces ATXN2 reporter expression in HEK-293 cells | HEK-293 ATXN2-luciferase reporter, luminescence, 24 h | Potency, µM (top dose mostly 57 µM), most hits filed as inhibitors | 0.72% of 360,000 active | AID 1745845; also: nearly all actives have a fitted effect of over 55% in size
#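 qHTS (up to 57 uM final) was run with 24 h compound exposure of reporter cells at 37 °C. Each well was multiplexed: SteadyGlo luminescence measured ATXN2-luciferase expression after a fluorogenic Gly-Phe-AFC viability readout (25 uM final).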
# TGFb SMAD3 inh: inhibitors of TGF-b signaling; 1.2% of 410,000 active; HepG2 CAGA-GFP TGF-b/SMAD3 reporter, GFP fluorescence, 18 h; TGF-beta stimulated, 500 pg/mL final; Potency, µM (doses to about 46.1 µM), actives largely listed as inhibitors; also: nearly all actives have a fitted effect of over 65% in size
#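 TGF-beta reporter screen: HEPG2 CAGA-GFP, 1% FBS, 500 pg/mL TGF-beta final, 18 h; per-cell GFP summed per well; curves fitted and categorized by class.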
# HepG2 viability: HepG2 cytotoxicity, counter-screen for TGF-b inhibitors | HepG2 CAGA-GFP viability, ATP luminescence, 18 h | Potency, µM (titrated, usually from 46.1 µM), most hits filed as cytotoxic | 0.76% of 410,000 active | AID 588856
#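 HepG2 CAGA-GFP cells (1000/well, DMEM with 1% FBS) received compound, then TGF-beta at 500 pg/mL final, and were incubated 18 hours at 37 degrees C. Viability was read by CellTiter-Glo luminescence. Media-only wells were set as complete cell-killing and DMSO as no toxicity.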
# RORg inh: blocks mouse ROR gamma transcriptional activity; Potency, µM (series often up to 53.6 µM), most hits filed as inhibitors; 5.4% of 310,000 active; Drosophila S2 Gal4-RORgamma UAS-luciferase reporter, 20 h; P51450; also: nearly all actives have a fitted effect of over 60% in size
# Target sequence (P51450 whole entry, looked up, the tested form may be a part): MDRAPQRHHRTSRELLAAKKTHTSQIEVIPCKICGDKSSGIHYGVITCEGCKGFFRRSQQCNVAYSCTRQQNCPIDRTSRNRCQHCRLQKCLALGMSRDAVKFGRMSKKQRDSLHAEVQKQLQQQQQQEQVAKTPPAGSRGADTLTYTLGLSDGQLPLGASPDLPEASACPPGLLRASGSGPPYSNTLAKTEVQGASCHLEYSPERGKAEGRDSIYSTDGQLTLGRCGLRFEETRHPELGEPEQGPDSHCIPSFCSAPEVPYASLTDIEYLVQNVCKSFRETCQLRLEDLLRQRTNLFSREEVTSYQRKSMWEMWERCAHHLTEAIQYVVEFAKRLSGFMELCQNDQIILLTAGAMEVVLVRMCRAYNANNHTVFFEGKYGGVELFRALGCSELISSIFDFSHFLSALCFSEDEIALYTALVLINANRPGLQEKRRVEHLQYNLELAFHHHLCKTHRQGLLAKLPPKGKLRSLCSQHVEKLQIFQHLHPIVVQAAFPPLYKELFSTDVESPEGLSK
#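 In this cell-based reporter format, copper sulfate (700 uM final) drives Gal4–ROR gamma fusion expression from a metallothionein promoter in Drosophila Schneider cells; compounds preincubated 1 hr, reporter read after 20 hr at ambient temperature.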
# Numbers stand for hits; - = inactive; ? = inconclusive; . = no result shown; [ ] = another dose, or the depositor's remark. Calls follow the shape of the dose curve; as a rule, active = well fitted curve in the direction sought with a large enough effect; inconclusive = small, poorly fitted or top-dose-only effect, or another doubt; inactive = no such curve, though single readings can be large; an effect the other way counts as inactive or inconclusive.
SMILES,VP16 counter,ATXN viability,ATXN2 expr inh,TGFb SMAD3 inh,HepG2 viability,RORg inh
Cc1ccc(-n2ncc3c(NNC(=O)c4ccco4)ncnc32)cc1Cl,4µM,-,-,?,-,3.2µM
CCc1nn(CC(=O)NCCOC)c(=O)c2cc3cc(F)ccc3n12,.,-,-,-,-,.
COc1ccccc1N/C(N)=N/c1nc(CSc2ccc(C)cc2)cc(=O)[nH]1,7.9µM,-,-,-,-,-
Cn1c(SCC(=O)N/N=C/c2ccc([N+](=O)[O-])s2)nnc1-c1ccccc1,20µM,?,?,?,-,11.2µM
CCCCOC(=O)CCn1[nH]c(=O)c2ccccc2c1=O,?,-,-,-,-,-
CCc1ccc2oc(-c3ccc(C)c(NC(=O)Cc4ccccc4)c3)nc2c1,.,-,-,-,-,.
COc1ccc(-n2c(=O)c3c(c4cc(OC)ccc4n3C)n(Cc3c(F)cccc3Cl)c2=O)cc1,.,-,-,-,-,.
CC(C)C(=O)N1CCN(c2ccccc2NC(=S)NC(=O)c2cccs2)CC1,?,-,-,-,-,14µM
COc1ccc(OCc2ccc(/C=N\NC(=O)c3sccc3C)o2)cc1,?,-,-,-,-,11µM
C=CCNc1sc(C(=O)c2ccccc2)c(N)c1-c1nc2ccccc2s1,16µM,-,-,-,-,4.5µM
CC1(C)SC(=S)N(/N=C/c2ccccc2O)C1N(O)C(=O)Nc1ccccc1 (centres undefined),?,-,-,?,-,17.8µM
CN(C)c1ccc(/C=C/c2ccnc3ccccc23)cc1O,.,.,.,-,-,.
O=C(NC(=S)N1CCN(C2CCCCC2)CC1)c1ccccc1,3.16µM,-,-,-,-,0.891µM
Cc1ccc(C)c(N2CCN(C(=O)C3CCCN(c4ncnc5c4nc4n5CCCCC4)C3)CC2)c1 (centres undefined),-,?,?,17.8µM,-,-
OC(CNCc1ccccc1F)(c1ccc(F)cc1)c1ccc(F)cc1,?,-,-[11.3 µM],-,-,7.94µM
O=c1cc(CN2CCN(c3ccccc3F)CC2)c2cc3c(cc2o1)CCCC3,-,-,-,?,18µM,-
O=C(Cc1ccc(OCCC2CCCCC2)cc1)NO,.,.,.,-,-,.
CC1=NNC(=O)/C1=C\c1cn(-c2ccccc2)nc1-c1ccccc1,-[10 µM],26.7µM,?,8.91µM,10µM,1.12µM
CCOc1cc(NC(=S)NCc2ccco2)c(OCC)cc1NC(=O)CC(C)C,-,?,-,-,-,?
CCc1ccc(NC(=O)CSc2nc3c(sc4ccccc43)c(=O)n2CCN(CC)CC)cc1,.,-,-,-,-,.
COc1ccc(-c2cc3nc(C)c(CCC(=O)Nc4ccc(F)cc4F)c(C)n3n2)c(OC)c1,.,-,-,-,-,.
COc1ccc(CNCCSc2nnnn2-c2ccccc2)c(OC)c1,.,-,-,-,-,.
Cc1ccc(Nc2nc3ccccc3c3nnc(C)n23)c(C)c1,.,.,.,-,-,.
CC(C)C1=NN2C(=N)CC(=O)N=C2S1,-,-,-,-,-,-
COc1ccc(NC(=S)NCCc2ccccc2OC)c(OC)c1,?,-,-,-,-,-
SMILES,VP16 counter,ATXN viability,ATXN2 expr inh,TGFb SMAD3 inh,HepG2 viability,RORg inh
CCCOC(=O)c1cccc(Nc2nc(-c3cccnc3)nc3ccccc23)c1,?,.,?,18µM,16µM,?
CCCCC(=O)NC(=S)Nc1cccc(C(=O)O)c1,-,-,-,-,-,-
CN(C)CCCN(C(=O)c1ccc(S(=O)(=O)N2CCc3ccccc3C2)cc1)c1nc2c(F)cccc2s1,-,-,-,-,-,4.47µM
CCCCCCCCN1C(=O)[C@H](CC(=O)NCCCOCCCC)C[C@@]2(C(=O)OCC)CCCC=C12,.,?,-,.,.,.
O=C(CCc1ccc(O)c(O)c1)NNC(=S)Nc1ccc(Br)cc1Cl,?,-,-,-,-,11.2µM
CCCc1ccc(OC(=O)c2cccs2)cc1,-,-,-,-,-,-
CC[N+]1(CC)CCC(=C(c2ccccc2)c2ccccc2)C1C (centres undefined),.,-,-,.,.,.
COc1ccc(S(=O)(=O)Nc2cccc(-c3ccc(N4CCC(C)CC4)nn3)c2)c(OC)c1,.,?,-,-,-,.
Nc1nc(Sc2c([N+](=O)[O-])cc(C(F)(F)F)cc2[N+](=O)[O-])n[nH]1,15.8µM,-,-,?,-,10µM
CCn1c(-c2ccc3ncccc3c2)n[nH]c1=S,?,.,.,-,-,11.2µM
COc1cc(CNCCc2ccccc2)cc(Br)c1OCC(=O)Nc1ccccc1C,-,28.2µM,.,?,-,?
O=C(O)c1ccc(Nc2cc(Cl)c3nonc3c2[N+](=O)[O-])cc1,-,?,-,-,-,13µM
COc1ccc(/C=N/NC(=O)c2nnn(-c3nonc3N)c2-c2cccc(OC)c2)cc1,-,-,-,-,-,-

# Source: PubChem (National Center for Advancing Translational Sciences (NCATS))
